Laboratory results as given in the supplement of paper PMC10498489.
Screen size: about 2,300 compounds; about 330 (14%) showed activity. Not all results are given here. A number with no mark means an inactive call.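 How the source made its calls: active = median modified Z-score above 1.96; inactive = 1.96 or below.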

The compounds below were run on HepG2 Srxn1-GFP reporter cells (+30 nM CDDO-Me) (assay: Srxn1-GFP intensity median modified Z-score relative to plate median; higher = stronger NRF2 / oxidative stress reporter activation, active = hit call of the paper). Conditions: 10 µM; exposure time: 24h.
In short: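 Per-cell cytoplasmic GFP was measured on confocal images of formaldehyde-fixed, Hoechst-stained HepG2 Srxn1-GFP BAC reporter cells, excluding images with fewer than 100 cells. Before this, the cells (20,000 per well, 96-well plates) were co-exposed for 24 h to compound at 10 μM and an NRF2 activator at 30 nM with ≤0.1% DMSO, in three replicate plates. Each value is the median over replicates of the per-plate modified Z-score of GFP intensity. That score was scaled with 1.4826 × median absolute deviation.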

First: N=c1[nH]c(=O)c2[nH]c(=O)cnc2[nH]1 [euspeclibcmpd1707]
Second: C[C@H](Cn1cnc2c(=N)nc[nH]c21)OCP(=O)(O)O [euspeclibcmpd1075]
The “Srxn1-GFP intensity median modified Z-score” value of the first is lower: -0.214 for the first, -0.0246 for the second.

Compared with `CCCc1nc(C(C)(C)O)c(C(=O)OCc2oc(=O)oc2C)n1Cc1ccc(-c2ccccc2-c2nn[nH]n2)cc1` [euspeclibcmpd716], `CCCCc1nc(Cl)c(CO)n1Cc1ccc(-c2ccccc2-c2nn[nH]n2)cc1` [euspeclibcmpd678] is higher in “Srxn1-GFP intensity median modified Z-score” value: -0.529 for the first, -0.235 for the second.

Compared with `O=C1C(CCC(O)c2ccc(F)cc2)[C@@H](c2ccc(O)cc2)N1c1ccc(F)cc1` (some centres undefined) [euspeclibcmpd714], `OC[C@H]1O[C@H](Oc2cc(O)cc(C=Cc3ccc(O)cc3)c2)[C@H](O)[C@@H](O)[C@@H]1O` [euspeclibcmpd1401] is lower in “Srxn1-GFP intensity median modified Z-score” value: 1.03 for the first, -0.514 for the second.

First: COC(=O)C(NC(=O)CCCCn1cnc2c(N)ncnc21)C(C)C (centres undefined)
Second: CCS(=O)(=O)N1CCCC(C(=O)NCCCN(C)OC)C1 (centres undefined)
The “Srxn1-GFP intensity median modified Z-score” value of the first is higher: 1.19 for the first, 0.974 for the second.

First: CC(=O)OC1(C(C)=O)CCC2C3=CC(Cl)=C4CC(=O)C5CC5C4(C)C3CCC21C (centres undefined) [euspeclibcmpd1971]
Second: CC(=O)OCC(=O)[C@@]1(O)CCC2C3CC=C4CC(=O)CC[C@]4(C)C3[C@@H](O)C[C@@]21C (some centres undefined) [euspeclibcmpd151]
The “Srxn1-GFP intensity median modified Z-score” value of the first is higher: -0.163 for the first, -0.58 for the second.

Compared with `CC(O)CN(CCN(CC(C)O)CC(C)O)CC(C)O` (centres undefined) [euspeclibcmpd990], `CC(CCC(=O)O)[C@H]1CCC2C3CC[C@@H]4C[C@H](O)CC[C@]4(C)C3C[C@H](O)[C@@]21C` (some centres undefined) [euspeclibcmpd2112] is higher in “Srxn1-GFP intensity median modified Z-score” value: -0.227 for the first, -0.195 for the second.

First: Nc1ccc(S(=O)(=O)N=c2ccc(Cl)n[nH]2)cc1 [euspeclibcmpd398]
Second: O=C(NCC(O)=NO)c1ccc(Cl)cc1 [euspeclibcmpd774]
The “Srxn1-GFP intensity median modified Z-score” value of the first is lower: -0.684 for the first, 0.804 for the second.

First: O=c1c(O)c(-c2ccc(O)c(O)c2)oc2cc(O)cc(O)c12
Second: COC(=O)C[C@H]1C(C)(C)C(=O)C2CC3=C(CC[C@]4(C)C3=CC(=O)O[C@H]4c3ccoc3)[C@@]1(C)C2=O [euspeclibcmpd1591]
The “Srxn1-GFP intensity median modified Z-score” value of the first is higher: 0.376 for the first, 0.352 for the second.

With `CCCc1nc2c(C)cc(-c3nc4ccccc4n3C)cc2n1Cc1ccc(-c2ccccc2C(=O)O)cc1` [euspeclibcmpd729] the “Srxn1-GFP intensity median modified Z-score” value was 3.15 (active).
In the case of `Oc1ccc(C=Cc2cc(O)cc(O)c2)cc1` [euspeclibcmpd1411], the “Srxn1-GFP intensity median modified Z-score” value is reported as 12.1 (active).
`CN(C)c1ccc(C(=C2C=CC(=[N+](C)C)C=C2)c2ccc(N(C)C)cc2)cc1` [euspeclibcmpd139] was tested, and the “Srxn1-GFP intensity median modified Z-score” value was 8.6 (active).
